“And” between values parts separate entries of the source, which are not always exact repeats. Equal values may be shown once. Records with an inconclusive call do not appear. Where a call stands in place of a potency, no number is given. Some structures have more than one record in an assay (separate samples or runs), and their calls can disagree. The source made the active and inactive calls. The call rests on the fitted dose curve; in most records, active means well fitted curve in the direction sought with a large enough effect in the repeat runs; inconclusive means weak or mixed curves; inactive means no such curve, though single readings can be large; an effect the other way counts as inactive or inconclusive.
How the values were obtained:
[1] = qHTS RealTime-Glo MT Cell Viability Assay in HepG2 cells - 40 hour (AID 1224870); further: nearly all actives have a fitted effect of over 50% in size
Outline: (§1)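 HepG2 cells mixed with RealTime-Glo MT reagents (NanoLuc plus cell-permeant prosubstrate) were seeded at 600 cells/well, incubated 5 h at 37 C/5% CO2, then pinned with compounds in DMSO; nonlytic luminescence tracked viability during 40 h treatment.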

[2] = A CellTox Green Cytotoxicity Assay to monitor cytotoxicity in HEK293 cells - 40 hour (AID 1224871); further: nearly all actives have a fitted effect of over 45% in size; further: potency means the concentration at half of the fitted maximal effect
Outline: (§2)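 Cells (HEK293, 600/well) and dye reagent are dispensed together. After 5 h at 37 C, 23 nL compound is pinned in. Plates stay at 37 C for 40 h with fluorescence read at 0h, 8h, 16h, 24h, 32h and 40h.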

[3] = qHTS RealTime-Glo MT Cell Viability Assay in HEK293 cells - 16 hour (AID 1224872); further: top concentration of the series differs between compounds; nearly all actives have a fitted effect of over 50% in size
Outline: (§3)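 HEK293 cells were seeded at 600 cells/well together with NanoLuc luciferase and cell-permeant prosubstrate, preincubated 5 h at 37 C/5% CO2, then given compound in DMSO by pintool. Luminescence from viable-cell prosubstrate reduction was read repeatedly over 40 h.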

[4] = qHTS RealTime-Glo MT Cell Viability Assay in HepG2 cells - 8 hour (AID 1224873); further: nearly all actives have a fitted effect of over 55% in size
Outline: as §1

[5] = qHTS RealTime-Glo MT Cell Viability Assay in HEK293 cells - 40 hour (AID 1224874); conditions: RealTime-Glo luminescence; max response: stronger effect = lower value; further: nearly all actives have a fitted effect of over 50% in size
Outline: (§4)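 Real-time viability in HEK293: signal arises when living cells convert a prosubstrate for NanoLuc in the medium, so luminescence tracks viable cell number. Compound (23 nL, DMSO) added 5 h post-seeding; kinetic reads at 0–40 h, 37 C.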

[6] = A CellTox Green Cytotoxicity Assay to monitor cytotoxicity in HepG2 cells - 16 hour (AID 1224876); further: nearly all actives have a fitted effect of over 45% in size
Outline: (§5)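 Cells and non-lytic dye reagent are dispensed together (600 HepG2 cells/well) and incubated 5 h before DMSO compound transfer. Kinetic fluorescence is then recorded in the same wells during 40 h at 37 C.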

[7] = qHTS RealTime-Glo MT Cell Viability Assay in HepG2 cells - 32 hour (AID 1224877); further: nearly all actives have a fitted effect of over 55% in size
Outline: (§6)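 HepG2 cells were seeded at 600 cells/well together with NanoLuc luciferase and a cell-permeant prosubstrate, preincubated 5 h at 37 C/5% CO2, then pin-dosed with compounds in DMSO. Nonlytic luminescence from viable cells was read at each time point.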

[8] = A CellTox Green Cytotoxicity Assay to monitor cytotoxicity in HepG2 cells - 24 hour (AID 1224878); further: nearly all actives have a fitted effect of over 45% in size
Outline: as §5

[9] = A CellTox Green Cytotoxicity Assay to monitor cytotoxicity in HepG2 cells - 40 hour (AID 1224879); further: nearly all actives have a fitted effect of over 40% in size
Outline: as §5

[10] = qHTS RealTime-Glo MT Cell Viability Assay in HEK293 cells - 0 hour (AID 1224880); further: top concentration of the series differs between compounds; nearly all actives have a fitted effect of over 45% in size
Outline: as §4

[11] = A CellTox Green Cytotoxicity Assay to monitor cytotoxicity in HepG2 cells - 0 hour (AID 1224882); further: nearly all actives have a fitted effect of over 35% in size
Outline: as §5

[12] = A CellTox Green Cytotoxicity Assay to monitor cytotoxicity in HepG2 cells - 32 hour (AID 1224883); further: nearly all actives have a fitted effect of over 50% in size
Outline: as §5

[13] = A CellTox Green Cytotoxicity Assay to monitor cytotoxicity in HEK293 cells - 8 hour (AID 1224884); further: nearly all actives have a fitted effect of over 35% in size
Outline: as §2

[14] = qHTS RealTime-Glo MT Cell Viability Assay in HepG2 cells - 16 hour (AID 1224885); further: nearly all actives have a fitted effect of over 50% in size
Outline: as §6

[15] = qHTS RealTime-Glo MT Cell Viability Assay in HEK293 cells - 24 hour (AID 1224886)
Outline: as §3

[16] = qHTS RealTime-Glo MT Cell Viability Assay in HEK293 cells - 8 hour (AID 1224887)
Outline: as §4

[17] = A CellTox Green Cytotoxicity Assay to monitor cytotoxicity in HEK293 cells - 16 hour (AID 1224888); further: nearly all actives have a fitted effect of over 35% in size
Outline: as §2

[18] = qHTS RealTime-Glo MT Cell Viability Assay in HepG2 cells - 0 hour (AID 1224889); further: nearly all actives have a fitted effect of over 50% in size; further: potency means the concentration at half of the fitted maximal effect
Outline: as §6

[19] = A CellTox Green Cytotoxicity Assay to monitor cytotoxicity in HEK293 cells - 32 hour (AID 1224881); further: nearly all actives have a fitted effect of over 40% in size
Outline: as §2

[20] = A CellTox Green Cytotoxicity Assay to monitor cytotoxicity in HEK293 cells - 24 hour (AID 1224875)
Outline: as §2

Compound	Potency [1]	Potency [2]	Potency [3]	Potency [4]	max response [5]	Potency [6]	Potency [7]	Potency [8]	Potency [9]	Potency [10]	Potency [11]	Potency [12]	Potency [13]	Potency [14]	Potency [15]	Potency [16]	Potency [17]	Potency [18]	Potency [19]	Potency [20]
CCCCC/C=C\C/C=C\CCCCCCCC(=O)OC	inactive	inactive and 54.9 µM (active)	inactive	inactive	3.92% (inactive) and -0.83% (inactive)	inactive	inactive	inactive	inactive	inactive	inactive	inactive	inactive	inactive	inactive	inactive	inactive	inactive	–	–
CC(=O)[C@@]1(O)CC[C@H]2[C@@H]3CCC4=CC(=O)CC[C@]4(C)[C@H]3CC[C@@]21C	inactive	inactive	inactive	inactive	–	inactive	inactive	inactive	inactive	inactive	inactive	inactive	inactive	inactive	inactive	inactive	inactive	6.16 µM (active) and 8.49 µM (active)	–	–
O=C1O[C@H](CO)[C@@H](O)[C@H](O)[C@H]1O	inactive	inactive	inactive	inactive	1.84% (inactive) and 0.71% (inactive)	inactive	inactive	inactive	inactive	inactive	inactive	inactive	inactive	inactive	inactive	inactive	inactive	inactive	inactive	–
O=c1c(-c2ccc(O)cc2)coc2cc(O)ccc12	inactive	inactive	inactive	inactive	–	inactive	inactive	inactive	inactive	inactive	inactive	inactive	inactive	inactive	–	inactive	inactive	inactive	–	inactive
NCc1cccc(CN)c1	inactive	–	inactive	inactive	-20.2% (inactive) and 8.99% (inactive)	inactive	inactive	inactive	inactive	inactive	inactive	inactive	inactive	inactive	inactive	inactive	inactive	inactive	–	–
Cc1cc(O)c2c(c1)C(=O)c1cc(O)cc(O)c1C2=O	inactive	inactive	inactive	inactive	–	inactive	inactive	inactive	inactive	inactive	inactive	inactive	inactive	inactive	–	inactive	inactive	inactive	inactive	–
Cc1ccc(C(=O)O)o1	inactive	inactive	inactive	inactive	2.67% (inactive) and -10.1% (inactive)	inactive	inactive	inactive	inactive	inactive	inactive	inactive	inactive	inactive	inactive	inactive	inactive	inactive	inactive	–
CCOC(=O)C1OC1c1ccccc1 (configuration not stated)	inactive	inactive	–	inactive	–	inactive	inactive	inactive	–	inactive	inactive	inactive	inactive	inactive	–	inactive	inactive	inactive	inactive	inactive
NC(=O)/N=N/C(N)=O	inactive	inactive	inactive	inactive	1.69% (inactive) and 1.16% (inactive)	inactive	inactive	inactive	inactive	inactive	inactive	inactive	inactive	inactive	inactive	inactive	inactive	inactive	inactive	–
CC1CC(OC(=O)c2ccccc2O)CC(C)(C)C1 (configuration not stated)	inactive	48.5 µM (active) and inactive	inactive	inactive	-10.4% (inactive) and -7.39% (inactive) and -13.1% (inactive)	inactive	inactive	inactive	inactive	inactive	inactive	inactive	inactive	inactive	inactive	inactive	inactive	inactive	inactive	–
CCCCC(CC)COC(=O)/C=C\C(=O)OCC(CC)CCCC (configuration not stated)	inactive	inactive	inactive	–	1.02% (inactive) and -3.16% (inactive)	inactive	inactive	inactive	inactive	inactive	inactive	inactive	inactive	–	inactive	inactive	inactive	inactive	–	inactive
CC(C)NCC(O)COc1cccc2ccccc12 (configuration not stated)	inactive	inactive	inactive	inactive	–	inactive	inactive	inactive	–	inactive	inactive	–	inactive	inactive	inactive	inactive	inactive	inactive	inactive	inactive

Reference: PubChem BioAssay (Tox21)
